Assay outcomes (PubChem BioAssay)
SIRT5 block – inhibitors of human sirtuin-5 desuccinylase | Q9NXA8 | actives 1.1% (n = 330,000) | inhibition, % at 15 µM | AID 652115 | Purified SirT5, succinyl-peptide AMC, trypsin-coupled fluorescence; in the data active = inhibition above about 15%
Target sequence (Q9NXA8 whole entry, looked up): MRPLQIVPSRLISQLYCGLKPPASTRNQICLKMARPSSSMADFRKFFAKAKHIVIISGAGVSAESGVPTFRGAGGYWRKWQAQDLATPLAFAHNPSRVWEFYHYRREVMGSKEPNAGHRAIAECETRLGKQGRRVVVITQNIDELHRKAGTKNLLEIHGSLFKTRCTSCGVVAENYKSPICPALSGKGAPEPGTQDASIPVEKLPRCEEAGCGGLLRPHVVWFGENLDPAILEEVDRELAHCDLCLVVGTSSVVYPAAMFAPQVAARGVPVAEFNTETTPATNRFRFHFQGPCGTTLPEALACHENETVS
rRNA inh HTS – inhibitors of bacterial rRNA selective over humanized ribosomes; AID 720706; E. coli WT GFP vs humanized-ribosome RFP mutants, fluorescence, 24 h; stronger effect = lower value; DMSO median 0, no signal -100; actives 1.6% (n = 350,000); GFP signal change (wild-type ribosome), % (no concentration beside the values);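 active = significant combined selectivity score with lowered wild-type GFP, culture density cut under 30%, mutant RFP and density less affected; inactive = any of these conditions unmet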
LGR2 inh – Drosophila LGR2 receptor signaling inhibition; inhibition, % at 9.99 µM; actives 0.35% (n = 380,000); AID 720647; HEK293 LGR2, CRE-luciferase, bursicon-stimulated, 4 h;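 active = drop in luminescence signal, shown as inhibition above about 50% in the replicate tests, limit read from the data, passing the limit was not always enough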;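 note: agonist challenge used bursicon conditioned medium at about half maximal strength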
PGC1a acetyl inh – modulators of PGC1a acetylation. U2OS PGC1a acetylation, AlphaScreen anti-acetyl-lysine; with virally co-expressed GCN5 acetyltransferase. inhibition, % at 15.6 µM. actives 0.17% (n = 350,000);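 active = every replicate shows inhibition of at least 40%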;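 note: 0% = neutral control wells and 100% = positive control wells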
PAX8 reporter – inhibitors of PAX8 transcriptional activity in RMG-I cells; actives 1.2% (n = 360,000); inhibition, % at 12.6 µM; RMG-I TPO-luciferase reporter, SteadyGlo, 24 h;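 active = mean replicate inhibition at least 60% with every replicate also reaching 60%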;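 note: luciferase light reporting Pax8 driven TPO promoter activity; plate controls were median of neutral control wells for no effect and mitoxantrone controls for full effect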
EWS-Fli inh – EWS/Fli transcriptional activity inhibition. actives 0.67% (n = 350,000). A673 NR0B1-luciferase reporter, viability-normalised. inhibition, % at 12.6 µM;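 active = mean inhibition of at least 50% after viability correction, with every replicate also passing that limit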;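 note: firefly luciferase signal divided by Alamar Blue viability fluorescence both relative to DMSO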
Numbers without * were called inactive; ? = inconclusive; . = not tested or not shown. Hits are enriched below; roughly 3.4% of the tested compounds scored in any of these assays.

SMILES	SIRT5 block	rRNA inh HTS	LGR2 inh	PGC1a acetyl inh	PAX8 reporter	EWS-Fli inh
COc1ccc2c3c([nH]c2c1)[C@@H](CO)N(C(=O)c1cnccn1)CC31CCN(S(C)(=O)=O)CC1	-6	5	10	-1	.	13
C[C@H](CO)N1C[C@H](C)[C@@H](CN(C)C(=O)Cc2ccccc2)Oc2cc(C#CC3CCCC3)ccc2S1(=O)=O	15*	-3	-1	6	60	21
N#Cc1cnn(-c2cc(Cl)ccc2Cl)c1N	0	.	1	-2	-2	6
COc1ccc(Cl)cc1NC(=O)NCC1CCN(C(=O)OC(C)(C)C)CC1	-1	-20*	-3	?	17	9
CN(CCOc1ccccc1)CCOc1ccccc1	.	2	4	-1	3	0
Clc1cccc(-c2ccc3ncnc(NCc4cccs4)c3c2)c1	-6	-21	-12	3	3	13
COc1ccc(C(=O)Nc2ccc3c(c2)C(=O)N(C)C[C@H](OC)[C@@H](C)CN[C@@H](C)CO3)cc1	-3	0	-5	-7	1	-2
CCCNC(=O)N1CC2(C1)[C@@H](c1ccccc1)[C@@H](CO)N2Cc1ccccn1	1	4	7	-9	-10	-3
C[C@H](CO)N1C[C@H](C)[C@H](CN(C)C(=O)C2CCCCC2)Oc2ncc(C#Cc3ccccc3F)cc2C1=O	6	-3	3	6	22	2
C[C@@H]1CN([C@H](C)CO)C(=O)Cc2cc(NC(=O)Cc3ccccc3)ccc2O[C@@H]1CN(C)Cc1ccc(C(F)(F)F)cc1	16*	-5	19	-8	86*	.
O=C(O)c1cccc(Cn2c(Cl)c(/C=N/NC(=O)c3ccccc3)sc2=O)c1	.	.	.	7	.	.
O=[N+]([O-])c1ccccc1S(=O)(=O)Oc1ccccc1/C=N/n1cnnc1	.	-4	5	.	98*	3
COC(=O)c1[nH]c2c(c1C)C(=O)CC(c1cccc(OC)c1)C2 (stereo not given)	1	1	-7	.	82*	60*
Cc1cc(C)n(CC(=O)c2cccc(N)c2)n1	20*	8	13	-2	0	1
CN(CC(=O)Nc1cccc(Cl)c1)S(=O)(=O)c1ccc2c(c1)n(C)c(=O)c(=O)n2C	33*	10	3	-2	-3	.
CN(C)S(=O)(=O)c1cccc(NC(=O)COc2ccccc2C(=O)NCc2ccccc2)c1	-10	-34*	-22	3	7	5
C[C@@H]1CCCCO[C@@H](CN(C)C(=O)c2ccccc2)[C@H](C)CN([C@H](C)CO)C(=O)c2cc(NC(=O)Nc3ccc(C(F)(F)F)cc3)ccc2O1	-4	-2	4	-8	102*	6
Cn1cnc(S(=O)(=O)N[C@@H]2CC[C@@H](CC(=O)N3CCN(c4ccccc4)CC3)O[C@@H]2CO)c1	1	4	-9	0	-2	-1
C[C@@H]1CN([C@@H](C)CO)C(=O)Cc2cc(NC(=O)Nc3ccc4c(c3)OCO4)ccc2O[C@H]1CN(C)C(=O)Nc1ccccc1	.	1	7	0	-14	-14
C[C@@H]1CN([C@H](C)CO)S(=O)(=O)c2ccc(C3=CCCC3)cc2O[C@H]1CN(C)S(=O)(=O)c1ccc(F)cc1	4	-2	13	-18	.	6
CCN(Cc1ccccc1)S(=O)(=O)CCNC(=O)c1ccc(OC)cc1	35*	-10	-4	.	7	4
O=C(O)c1cc(N2N=C(C(F)(F)F)/C(=C/C=C/c3ccco3)C2=O)ccc1Cl	63*	13	11	-11	10	0
CO[C@@H]1CN(C)C(=O)c2cc(NS(C)(=O)=O)ccc2OC[C@@H](C)N(Cc2cccnc2)C[C@@H]1C	.	1	-3	4	.	2
C[C@H](CO)N1C[C@H](C)[C@H](CN(C)C(=O)Cc2ccncc2)Oc2cc(C#CC3(O)CCCC3)ccc2S1(=O)=O	-2	-4	-24	-3	3	1
